Source: PubChem BioAssay AID720541 (National Center for Advancing Translational Sciences (NCATS), 2013)
In all, about 1,300 compounds went through this assay and about 420 (32%) were called active. Inconclusive results (about 32%) are left out. Calls follow the shape of the dose curve; as a rule, active = well fitted inhibition curve with a large enough effect; inconclusive = small, poorly fitted or top-dose-only effect; inactive = no such curve, though single readings can be large or run the other way. The list shows a part of the results. A call without a number means that no potency is given here.
Also: nearly all actives have a fitted effect of over 65% in size.
Potency is read from the fitted curve at half-maximal effect.

What follows are compounds tested against C-terminal-binding protein 1 (Homo sapiens) (UniProt Q13363) (assay: qHTS for Inhibitors of the Phosphatase Activity of Eya2: Carboxyl-terminal binding protein (CtBP) Counterscreen for Cherry-picked Compounds). Conditions: purified protein-protein binding, AlphaScreen, 3 h; series mostly up to 46.1 µM.
How it was run: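 Cherry-picked compounds (final 2.5 nM–46 uM) were incubated 2 h at RT with 25 nM CtBP-6xHIS and 25 nM GST-E1A. Alpha beads (20 ug/mL) were then added for 1 h, light-protected; DMSO and E1A peptide inhibitor wells set the normalization.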
`Cc1ccc(-c2n[nH]c(=O)c3ccccc23)cc1S(=O)(=O)Nc1ccccc1` was tested, and the Potency was “inactive”.
In the case of `CCOc1ccc(CCN2C(=O)C(=O)N([C@@H](Cc3ccccc3)CN3CCC[C@H]3CN3C(=O)C(=O)NC[C@@H]3Cc3ccccc3)C[C@@H]2Cc2ccccc2)cc1`, the Potency is reported as “inactive”.
With `CC1CN(C(=O)c2cc(S(=O)(=O)N(C)c3ccc(F)cc3)ccc2Cl)CC(C)O1` (stereo not given) the Potency was “inactive”.
For `CCSc1nnc(-c2ccc(S(=O)(=O)N3CCOCC3)cc2)n1C`, the Potency was “inactive”.
In the case of `CSCCC(=O)Nc1nc(-c2ccccn2)cs1`, the Potency is reported as 12 µM (active).
In the case of `COc1ccc(F)cc1-c1cc(NC=O)c2ncc(-c3cccc(C(F)(F)F)c3)n2c1`, the Potency is reported as “inactive”.
With `CC(=O)Oc1ccc(C(=O)OCC(=O)c2c(N)n(C)c(=O)n(C)c2=O)cc1OC(C)=O` the Potency was 6.01 µM (active).
`O=C(Nc1ccon1)c1ccc(N2CCCCC2)c([N+](=O)[O-])c1` was tested, and the Potency was “inactive”.
With `COc1ccc(C(=O)Nc2ccc3c(c2)CCCN3C(=O)c2cccs2)c(OC)c1` the Potency was 7.57 µM (active).
In the case of `C=C(CC[C@]12OC(C(=O)O)C(O)(C(=O)O)C(C(=O)O)(O1)C(OC(=O)/C=C/[C@@H](C)C[C@@H](C)CC)C2O)[C@@H](OC(C)=O)[C@H](C)Cc1ccccc1` (stereo not given in full), the Potency is reported as “inactive”.
`Cc1c(CCC(=O)O)c(=O)oc2c(C)c(OCc3cc4c(cc3Cl)OCO4)ccc12` was tested, and the Potency was 13.5 µM (active).
In the case of `COc1ccc(-c2noc(N3CCC(C(=O)Nc4cc(OC)ccc4OC)CC3)n2)cc1`, the Potency is reported as “inactive”.
With `O=C(O)c1cccc(Nc2nc(-c3ccccc3)nc3ccccc23)c1` the Potency was 12 µM (active).
In the case of `C[C@@]12CCC=C[C@H]1[C@H](c1ccc3ccccc3c1/C=C/c1ccccc1)N(Cc1ccccc1)C2=O`, the Potency is reported as “inactive”.
In the case of `CCOc1ccc(NC(=O)COc2ccc3c(c2)CCC3)cc1OC`, the Potency is reported as “inactive”.
For `O=C(/C=C/c1ccc(O)c(O)c1)OC(Cc1ccc(O)c(O)c1)C(=O)O` (stereo not given), the Potency was “inactive”.
For `COc1ccc([C@H]2CC(=O)C=C(c3ccnc4ccc(Cl)cc34)C2)cc1`, the Potency was “inactive”.
In the case of `CNC(=O)c1ccc(Nc2nnc(-c3ccc(C(N)=O)cc3)c3ccccc23)cc1`, the Potency is reported as 6.75 µM (active).
`COc1cccc(OC)c1C(=O)OCC(=O)NCC1CCCCC1` was tested, and the Potency was “inactive”.
With `CCOc1cccc(CN2CCC(CCC(=O)NC3CC3)CC2)c1O` the Potency was “inactive”.
`CCOC(=O)c1ncccc1NC(=O)CC(=O)Nc1cccnc1C(=O)OCC` was tested, and the Potency was 2.39 µM (active).
`Cc1ccc(SCc2nc(N)nc(Nc3ccccc3C)n2)cc1C` was tested, and the Potency was “inactive”.
With `CCCC(=O)Nc1ccc(NC(=S)NC(=O)c2cccs2)cc1` the Potency was “inactive”.
For `O=C(O)c1ccc2c(c1)C(=O)N(c1cccc(-c3nc4ccccc4s3)c1)C2=O`, the Potency was “inactive”.
In the case of `O=C(COc1ccccc1)Nc1nnc(-c2ccco2)o1`, the Potency is reported as 16.9 µM (active).
In the case of `N/C(=N\OC(=O)c1ccc2ccccc2c1)c1ccncc1`, the Potency is reported as “inactive”.
With `CCOc1ccc(NC(=O)COc2cccc3cccnc23)cc1S(=O)(=O)N1CCCC1` the Potency was 16.9 µM (active).
With `COc1cc(OC)c(NC(=O)CN(C)S(=O)(=O)c2ccc(-c3ccc(=O)[nH]n3)s2)cc1Cl` the Potency was 6.01 µM (active).
For `COc1ccc(-n2c(SCC(=O)Nc3cc(C(=O)O)ccc3C)nc3ccccc3c2=O)cc1Cl`, the Potency was 8.49 µM (active).
`COc1ccc(-c2cc(C3CCNCC3)[nH]n2)cc1` was tested, and the Potency was “inactive”.
With `O=C1c2ccccc2C(=O)N1CCCc1cn(C[C@H]2CC[C@@H]([C@@H]3CC[C@H](Cn4cc(CCCN5C(=O)c6ccccc6C5=O)nn4)O3)O2)nn1` the Potency was “inactive”.
In the case of `Cc1cc(C)c(OCCCCN(C)Cc2ccccc2)c(C)c1`, the Potency is reported as “inactive”.
For `CN(C)c1ccc(C=C2c3ccccc3-c3ccccc32)cc1`, the Potency was 8.49 µM (active).
`CC(=O)Nc1ccc(S(=O)(=O)NCc2ccc3[nH]c(C)cc3c2)cc1` was tested, and the Potency was “inactive”.
With `C/C(N)=C(/C#N)C(=O)CSc1nnc(Nc2cccc(C)c2)s1` the Potency was “inactive”.
For `Cc1cc(NC(=O)c2ccccc2F)ncc1NC(=O)c1cccs1`, the Potency was 12 µM (active).
For `CC(C)OCCCNC(=O)c1ccccc1NC(=O)C1=CSCCO1`, the Potency was “inactive”.
`Cc1[nH]c2ccc(C(=O)OC(C)C(=O)N(C)c3ccccc3)cc2c1C` (stereo not given) was tested, and the Potency was “inactive”.
In the case of `CCOc1ccc(S(=O)(=O)Nc2cc(SCC(=O)O)c(O)c3ccccc23)cc1`, the Potency is reported as 21.3 µM (active).
`O=C(NCCCNC1CCCCC1)c1ccc(/C=N/O)nc1` was tested, and the Potency was 13.5 µM (active).
For `CCOc1ccc2nc(N3CCCC(C(=O)N4CCN(CC)CC4)C3)sc2c1` (stereo not given), the Potency was “inactive”.
For `CCn1c(SCC(=O)N2CCN(c3ccccc3)CC2)nc2c(c1=O)SC(C)C2` (stereo not given), the Potency was “inactive”.
In the case of `Cc1cc(O)c(-c2cc(O)c(C)cc2O)cc1O`, the Potency is reported as “inactive”.
For `Oc1c(Cl)cc(CN2CCOCC2)c2cccnc12`, the Potency was 0.601 µM (active).
`COc1cc(NC(=O)c2ccccc2Cl)ccc1NC(=O)c1cccs1` was tested, and the Potency was “inactive”.
With `Cn1nc([N+](=O)[O-])nc1Sc1cccc2cccnc12` the Potency was 2.69 µM (active).
With `CC(=O)Nc1ccc2nc(C3CC3)n(Cc3ccc(Cl)cc3)c(=O)c2c1` the Potency was “inactive”.
For `Cc1ccc(C(O)c2ncc(-c3ccc4ccccc4c3)[nH]2)cc1F` (stereo not given), the Potency was “inactive”.
For `COc1cc(N(C)C)ccc1/C=C1\C=Cc2ccccc21`, the Potency was 8.49 µM (active).
In the case of `Cc1ccc(-c2nc3ccccc3s2)cc1NC(=S)NC(=O)/C=C/c1ccco1`, the Potency is reported as “inactive”.
With `Cc1ccc(-n2nnnc2C(=Cc2ccc(N(C)C)cc2)c2nnnn2-c2ccc(C)cc2)cc1` the Potency was “inactive”.
`Cc1ccc(OCC(=O)Nc2ccccc2N2CCCC2)c(C)c1` was tested, and the Potency was “inactive”.
In the case of `S=C(NC1CC1)NC1CCCc2ccccc21` (stereo not given), the Potency is reported as “inactive”.
With `Cc1ccc(CNC(=O)c2ccc(-n3cccc3)cc2)cc1` the Potency was “inactive”.
With `O=C(O)c1ccc2c(=O)n3cc(C(=O)c4ccccc4O)cc(Cl)c3nc2c1` the Potency was 12 µM (active).
In the case of `O=C(Nc1nc2ccc(F)cc2s1)C1=NN(c2ccccc2)C(=O)CC1`, the Potency is reported as “inactive”.
`COc1ccc(C(=O)Nc2cc(OC)c(NC(=O)Nc3ccccc3)cc2OC)cc1` was tested, and the Potency was “inactive”.
In the case of `CC1(C)CC(=O)C=C(c2ccc(COC(=O)c3cc(F)cc(F)c3)cc2)C1=O`, the Potency is reported as “inactive”.
For `COc1ccc(-c2cn3c(C)c(C(=O)NCc4ccc5c(c4)OCO5)sc3n2)cc1`, the Potency was “inactive”.
With `CC1=CC(=O)Nc2ncccc2O1` the Potency was 15.1 µM (active).
`Cc1nc(COC(=O)c2c(C)nn(-c3ccccc3)c2C)cs1` was tested, and the Potency was “inactive”.
`Cc1cc(NC(=O)CSc2nnc(Nc3ccccc3F)s2)no1` was tested, and the Potency was “inactive”.
With `CN(C1=C(N2CCCCC2)C(=O)c2ccccc2C1=O)c1ccccc1` the Potency was 1.9 µM (active).
With `CCc1ccc2nc(N(CCN(C)C)C(=O)c3ccc4ncsc4c3)sc2c1` the Potency was “inactive”.
In the case of `Cc1ccc(Nc2nnc(SCC(=O)c3c(N)n(C4CC4)c(=O)[nH]c3=O)s2)cc1C`, the Potency is reported as “inactive”.
`O=C(NN1C(=O)/C(=C/C=C/c2ccco2)SC1=S)c1ccncc1` was tested, and the Potency was 12 µM (active).
With `O=S(=O)(O)c1ccc2c(N=Nc3ccc(S(=O)(=O)O)c4ccccc34)c(O)c(S(=O)(=O)O)cc2c1` the Potency was 9.53 µM (active).
For `C[n+]1ccc(/C=C/c2cc[n+](C)c3ccccc23)c2ccccc21`, the Potency was 15.1 µM (active).
`CN(C)c1ccc(C2C=Cc3ccccc32)c2ccccc12` (stereo not given) was tested, and the Potency was 9.53 µM (active).
`Cc1c(CC(=O)N[C@@H](C)C(=O)O)c(=O)oc2cc3occ(-c4ccccc4)c3cc12` was tested, and the Potency was 6.75 µM (active).
`COc1ccc(CCn2c(=N)c(C(=O)NCC3CCCO3)cc3c(=O)n4ccccc4nc32)cc1` (stereo not given) was tested, and the Potency was 12 µM (active).
`Cc1cc(C)nc(-n2nc(C)cc2NC(=O)c2cc3ccccc3oc2=O)n1` was tested, and the Potency was 4.78 µM (active).
`NC(=O)c1nn2c(C(F)(F)F)cc(-c3ccccc3)nc2c1Br` was tested, and the Potency was 10.7 µM (active).
For `CCOc1cc(C(=O)NC(C)CCc2ccccc2)cc(OCC)c1OCC` (stereo not given), the Potency was “inactive”.
In the case of `Cc1cc(C)c2nc(SCC(=O)N(C)C3CCS(=O)(=O)C3)cc(C)c2c1` (stereo not given), the Potency is reported as “inactive”.
For `CC1CCN(C2=C(NS(=O)(=O)c3ccc(Br)cc3)C(=O)c3ccccc3C2=O)CC1`, the Potency was 5.36 µM (active).
With `COc1cnc(-c2ccccn2)nc1Oc1ccc(C(C)(C)C)cc1` the Potency was 3.38 µM (active).
With `COc1ccc(CCNC(=O)C(=O)NCc2cccs2)cc1OC` the Potency was “inactive”.
For `COc1ccc(N=C2SC(C(=O)N3CCN(c4ccc([N+](=O)[O-])cc4)CC3)CC(=O)N2C)cc1` (stereo not given), the Potency was “inactive”.
In the case of `CCCc1ccc(C#N)c(SC2CC(=O)N(c3ccc(OC)cc3)C2=O)n1` (stereo not given), the Potency is reported as “inactive”.
In the case of `Cc1cc(O)cc(O)c1/C=N/NC(=O)c1ccc2c(c1)OCCO2`, the Potency is reported as 8.49 µM (active).
For `CCOC(=O)NNc1nncc2ccccc12`, the Potency was “inactive”.
With `CCN(CC)c1ccc(/C=C2\CCC(/C=C(\C#N)C(=O)Nc3ccccc3F)=C2N2CCOCC2)cc1` the Potency was 23.9 µM (active).
With `Oc1c(C(c2ccc(Cl)cc2)N2CCCC2)cc(Cl)c2cccnc12` (stereo not given) the Potency was 4.78 µM (active).
For `COc1ccc(Nc2nc(-c3c(C)nc4ncccn34)cs2)cc1`, the Potency was 2.69 µM (active).
For `CCOc1ccc(Nc2cc3n(c(=O)n2)CCc2cc(OC)c(OC)cc2-3)cc1`, the Potency was 5.36 µM (active).
In the case of `CN(C)c1ccc(/C=C2\C=Cc3ccccc32)cc1`, the Potency is reported as 8.49 µM (active).
With `Cc1cc(C(=O)COC(=O)c2ccc(O)cc2)c(C)n1CCc1ccc(F)cc1` the Potency was “inactive”.
With `O=C(Nc1nc(-c2ccccn2)cs1)C1CC(=O)N(c2ccc3c(c2)OCCO3)C1` (stereo not given) the Potency was 6.01 µM (active).
In the case of `O=C(Oc1ccc(C(=S)N2CCOCC2)cc1)c1ccc(F)cc1`, the Potency is reported as “inactive”.
`CCOC(=O)C1CCCN(C2=C(NS(=O)(=O)c3ccc(Br)cc3)C(=O)c3ccccc3C2=O)C1` (stereo not given) was tested, and the Potency was 12 µM (active).
`COC(=O)c1ccc(NC(=O)c2ccc3c(c2)C(=O)N(Cc2cccnc2)C3=O)cc1` was tested, and the Potency was “inactive”.
With `O=c1c(O)cccc2cc(O)c(O)c(O)c12` the Potency was 15.1 µM (active).
For `O=C(O)c1c(C(=O)N2N=C3/C(=C/c4ccccc4)CCCC3C2c2ccccc2)cccc1[N+](=O)[O-]` (stereo not given), the Potency was “inactive”.
`CN(C)c1ccc(C=C2C=Cc3ccccc32)cc1` was tested, and the Potency was 7.57 µM (active).
